Experimental findings from PubChem BioAssay AID624465 (National Center for Advancing Translational Sciences (NCATS), 2012) are described below.

The structures appear in SMILES notation. Among all 360,000 compounds or so, about 300 (0.083%) were called active. This is one part of a sample in which actives are shown more often than they occur. A number with no mark means an inactive call. Cut-off read from the data, not from the text of the source: active = activation above about 40%; inconclusive = between about 15% and that limit; inactive = weaker than that.

In the assay the target is D(2) dopamine receptor (Homo sapiens) (UniProt P14416). As to the kind of experiment: Beta-Arrestin HTS for Positive Allosteric Modulators of the Human D2 Dopamine Receptor: Agonists. To be noted: DiscoveRx PathHunter D2 beta-arrestin, luminescence, 90 min; stronger effect = higher value; 100% = 57 uM dopamine signal. Summed up: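 Agonist mode: compounds alone added to overnight-plated D2 PathHunter cells for 90 min at 37 C, with 57 uM final dopamine (EC100) defining full response. Beta-arrestin recruitment detected by chemiluminescent reagent, read after 1 h at ambient temperature.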
D(2) dopamine receptor (Homo sapiens), sequence (P14416 whole entry, looked up): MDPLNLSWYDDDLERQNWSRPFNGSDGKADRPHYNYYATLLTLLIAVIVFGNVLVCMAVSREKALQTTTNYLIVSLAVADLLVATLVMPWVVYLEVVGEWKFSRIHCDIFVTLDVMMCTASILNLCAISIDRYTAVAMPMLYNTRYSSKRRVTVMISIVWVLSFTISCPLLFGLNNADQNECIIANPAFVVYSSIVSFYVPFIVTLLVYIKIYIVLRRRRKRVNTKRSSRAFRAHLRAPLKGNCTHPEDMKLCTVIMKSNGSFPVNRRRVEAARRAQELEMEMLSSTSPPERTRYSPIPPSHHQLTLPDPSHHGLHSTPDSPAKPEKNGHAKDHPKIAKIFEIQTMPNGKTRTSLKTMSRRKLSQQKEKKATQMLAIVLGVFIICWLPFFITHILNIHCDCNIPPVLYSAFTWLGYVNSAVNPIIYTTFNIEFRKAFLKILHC
As for `COc1ccc(C2=Nc3ccccc3NC(=O)C2N(C(=O)c2cc3ccccc3[nH]2)c2ccccc2)cc1` (stereo not given), the activation is 2.65%.

Take `COc1ccccc1CCNC(=O)CN1C(=O)NC2(CCCC2)C1=O`: the activation was -3.81%.

On to `COC(C[C@H](O)CC(=O)COCc1ccccc1)OC`, for which the activation was 0.157%.

Consider `COc1ccc(S(=O)(=O)N(C)C[C@@H]2Oc3ccc(NS(=O)(=O)c4cn(C)cn4)cc3C(=O)N([C@@H](C)CO)C[C@@H]2C)cc1`, for which the activation is -2%.

With `CN1OC[C@@H]2CN(C(=O)c3cccnc3)[C@H](c3ccc(N4CCCCC4)cc3)C[C@@H]21`, the activation is -5.55%.

As for `COc1ccc(C(=O)NNC(=O)c2cnccn2)cc1[N+](=O)[O-]`, the activation was 4.81%.

Regarding `COC(=O)c1cc(CNC(=O)CC(C)c2ccccc2)ccc1OC` (stereo not given), the activation is -6.11%.

With `CCN1CCN(C(=O)/C=C\C(=O)O)CC1`, the activation is -0.987%.

Take `CC(C)C1C(=O)N(Cc2cn(CCC3OCCO3)nn2)CCS(=O)(=O)N1Cc1ccc(-c2ccccc2C(F)(F)F)cc1` (stereo not given): the activation is -3.03%.

For the compound `COc1ccc(N(CC(=O)Nc2cc(OC)cc(OC)c2)S(=O)(=O)c2c(C)n[nH]c2C)cc1`, the activation was -3.11%.

Take `CCC(C)NC(=O)Cn1nc(C(F)(F)F)c2c1CCC2` (stereo not given): the activation was 1.68%.

Turning to `Cc1csc(NC(=O)CSc2nnc(-c3cccnc3)o2)n1`, the activation is -2.74%.

`CC(=O)c1nnn(-c2ccc(Cl)cc2C#N)c1C`: the activation was -0.344%.

On to `CCCCN1C(=O)C(CC(=O)NC(c2ccccc2)c2ccccc2)CC(C(=O)N2CCOCC2)=C1C` (stereo not given), for which the activation is -7.35%.

With `CCOC1=C2CN(S(=O)(=O)c3ccc(C)cc3)[C@H](c3cccs3)C[C@H]2[C@H]2C(=O)N(c3ccccc3)C(=O)[C@H]2C1`, the activation is -3.55%.

As to `CN(C)CCNC(=O)c1ccc(-c2cn3c(-c4ccc(Oc5ccccc5)cc4)cnc3cn2)cc1`, the activation was 3.24%.

On to `O=C1N(c2ccccc2)C(=Nc2ccccc2)SC12CC2`, for which the activation is -5.55%.

With `O=C1C=CN2CCCC2CC1` (stereo not given), the activation is -2.65%.

For the compound `CCCN(CCc1ccccc1)C1CCc2c(O)cccc2C1` (stereo not given), the activation is 56.1% (active).

As for `COc1ccc(-c2cc(C(=O)N3CCN(Cc4ccc5c(c4)OCO5)CC3)on2)cc1OC`, the activation was -0.403%.

Take `COc1cccc(OCc2cc(C(=O)N3CCN(C(=O)c4ccco4)CC3)no2)c1`: the activation was 2.91%.

Consider `CCS(=O)(=O)N1CCC(N2CCN(c3ccccc3)CC2)CC1`, for which the activation is 45.9% (active).

For `Cc1cc(C)nc(N2C(=O)CC(Cc3ccccc3)C2=O)n1` (stereo not given), the activation is -1.43%.

Consider `CSc1nnc2c(n1)OC(c1cn(C)c3ccccc13)N(C(C)=O)c1ccccc1-2` (stereo not given), for which the activation is -3.75%.

Consider `Cc1ccccc1-c1nc(CS(=O)(=O)CC(=O)N2CCc3ccccc3C2)c(C)o1`, for which the activation is -4.35%.

In the case of `COCc1[nH][nH]c(=O)c1C=Nc1ccc(F)cc1F`, the activation was -3.8%.

`Cc1ccc(Sc2cc(N3CCOCC3)nc(-c3ccccc3)n2)cc1`: the activation was 2.6%.

With `Cc1ccc(C(=O)NC2CCCC(C)C2C)cc1S(=O)(=O)N1CCCCC1` (stereo not given), the activation was -2.55%.

For the compound `O=C(CC1SC(=Nc2ccccc2)N(Cc2ccccn2)C1=O)Nc1cccc(Cl)c1` (stereo not given), the activation was 0.599%.

On to `CC(C)(O)C#Cc1ccc(CNC[C@H]2O[C@@H](n3cnc4c(=O)[nH]c(N)nc43)[C@H](O)[C@@H]2O)s1`, for which the activation is -5.21%.

For the compound `CNC[C@@H]1Oc2c(NS(C)(=O)=O)cccc2C(=O)N([C@@H](C)CO)C[C@H]1C`, the activation is -2.2%.

As for `CON(C)S(=O)(=O)c1ccc2c(c1)NC(=O)C1CCCN21` (stereo not given), the activation was -0.103%.

Consider `O=C(NNS(=O)(=O)c1ccc(F)cc1)C1CCCCC1`, for which the activation is -2.79%.

For the compound `Cc1ccccc1Nc1scc(-c2ccc(Br)cc2)[n+]1-c1ccccc1C`, the activation was -4.78%.

Consider `O=C1CCC(C(=O)Nc2ccc(OC(F)F)cc2)N1` (stereo not given), for which the activation is -0.767%.

In the case of `O=C(Cn1c(-c2ccc(Cl)cc2)noc1=O)N1CCN(c2ccccc2F)CC1`, the activation is 3.21%.

As to `COc1ccc(CCn2c(NN=C3CCCC3)nc3c2c(=O)[nH]c(=O)n3C)cc1`, the activation is 46% (active).

Regarding `N#CC1=C(N)N(c2ccc(F)cc2)C(=O)C1`, the activation is -1.46%.

With `CCOc1ccc(CC(=O)NCCS(=O)(=O)N2CCN(c3ccccc3)CC2)cc1`, the activation is 0.195%.

For the compound `OC[C@@H]1CN(Cc2cccs2)C[C@H](n2cnc3c(Nc4ccccc4)ncnc32)O1`, the activation was -3.6%.

Regarding `Cc1cccc2nc(CNc3ccc(F)cc3)cn12`, the activation is -2.67%.

With `CCCC(=O)N1c2ccc(-c3csc(N)n3)cc2CC1C` (stereo not given), the activation is 2.86%.

In the case of `O=S(=O)(Cc1nnnn1-c1ccccc1)c1ccccc1`, the activation is 0.629%.

In the case of `CSCCC(NC(=O)COc1ccccc1)C(=O)N(C)CC(=O)Nc1ccc(C)cc1` (stereo not given), the activation was -3.34%.

Regarding `CC(NCc1ccccc1OC1CCCC1)c1ccccc1` (stereo not given), the activation is -2.1%.
